Assay outcomes (PubChem)
In the library only some 8.6% were active in any assay of this set; here they are far more common.
MARV entry inh: inhibitors of Marburg virus binding or entry into cells | actives 6.5% (n = 18,000) | Potency, µM (doses to about 49.2 µM), for the others: at the top dose activity change, negative = inhibition, usual class: inhibitors | Marburg virus pseudotype entry/binding inhibition, cell-based
LASV entry inh: blocks Lassa virus binding or cell entry | Lassa virus pseudotyped entry inhibition, cell-based qHTS | Potency, µM (top dose mostly 49.2 µM), for the others: top-dose activity change, negative = inhibition, usual class: inhibitors | actives 4.1% (n = 18,000) | AID 720533
* hit, by the source's call; ? = inconclusive; / = no result shown; ! = not confirmed by another sample; [ ] = remark or other dose. The call rests on the fitted dose curve; tested in HEK293 cells. On the % scale 0 is the no-effect control and ±100 the full control effect; potency means the concentration at half of the fitted maximal effect.

SMILES	MARV entry inh	LASV entry inh
CCN(CCCc1ccccc1)CCCc1ccccc1	8.9µM*	?
COC(=O)CC(Oc1c(C)n(C)c2ccccc2c1=O)c1ccccc1 (centres undefined)	-5%[8.59 µM]	-6%[8.59 µM]
C[C@@H]1COc2cc(Br)ccc2S(=O)(=O)N1	-24%	23%
COC1(CS(=O)c2ccccc2)CCN(CCc2c[nH]c3ccc(F)cc23)CC1 (centres undefined)	16µM*	-13%
CC(C)(C)C1(O)CCN2CC3c4ccccc4CCc4cccc(c43)C2C1 (centres undefined)	28µM*	?
Cc1cnc(SCc2ccccn2)nc1C1CCCN(C(=O)c2scc3c2CCCC3)C1 (centres undefined)	10µM*	?
C[C@H]1[C@@H](c2ccccc2)Oc2c(Cl)cccc2S(=O)(=O)N1Cc1ccc(F)cc1	?	14%
Oc1cc[c]([Hg][Cl])cc1	3.5µM*	4.5µM*
CC(C)C[C@H](NC(=O)[C@H](Cc1ccccc1)NC(=O)c1cnccn1)B(O)O	3.5µM*	2.8µM*
CCC(=C(CC)c1ccc(O)cc1)c1ccc(O)cc1	?	6.3µM*
CN(C)c1ccc(-c2nc(N(C)Cc3ccco3)c3ccccc3n2)cc1	?	29%
COC(=O)C1=NN=C(C(=O)OC)[C@@]2(C)c3ccccc3NC12 (some centres undefined)	44%[8.59 µM]	13%[8.59 µM]
CC1=CC2C(=O)c3cccc(O)c3C(=O)C2C(O)=C1 (centres undefined)	11%	-5%
C[C@@]12CC[C@H](O)C[C@@H]1CC[C@H]1[C@H]2CC[C@@]2(C)[C@@H](C3=CC(=O)OC3)CC[C@]12O	1µM*	0.89µM*
C[C@@H](NCCCc1cccc(C(F)(F)F)c1)c1cccc2ccccc12	6.3µM*	16µM*
COC1=CC(=O)C(C(=O)c2ccccc2)=CC1=O	10%	-4%
CCCCCCN1C[C@H](n2cc(C3CC3)nn2)[C@@H](O)C[C@H]1c1ccc(OC)cc1	-20%	/
CN1CCN2c3ncccc3Cc3ccccc3C2C1 (centres undefined)	?	1%
C=C[C@H]1C[C@H]2C=CCCOP(=O)(O2)O1	?	28%
Cc1ccccc1-c1nc(NC2CCNCC2)c2ccccc2n1	8.9µM*	9%
Cc1ccc(O)c2ncccc12	33%	12%
CC1=C[C@@H](C)OC2(C1)C(=O)N(CC1CC1)c1cccc(Br)c12 (some centres undefined)	3%[8.59 µM]	2%[8.59 µM]
CC[C@]1(c2ncc[nH]2)Cc2ccccc2O1	-18%	4%
COc1cc(-c2ccc(-[n+]3nc(-c4ccccc4)nn3-c3ccc([N+](=O)[O-])cc3)c(OC)c2)ccc1-[n+]1nc(-c2ccccc2)nn1-c1ccc([N+](=O)[O-])cc1	14µM*	14µM*
NS(=O)(=O)c1ccc(N=Nc2c(O)[nH]c3ccc(C(=O)NCCCn4ccnc4)cc23)cc1	-12%	?
SMILES	MARV entry inh	LASV entry inh
CC(=O)c1ccc(-c2c(C)cc3oc(=O)cc(-c4ccccc4)c3c2C)cc1	-18%	?
COC(=O)N[C@H](CC(C)=O)c1ccc(F)cc1	36%[8.59 µM]	1%[8.59 µM]
COC(=O)C1=C(C(=O)OC)[C@@H]2N(C)c3ccccc3[C@@]23CCC(=O)N(Cc2ccco2)C3=N1	16%[8.59 µM]	/
COc1ccc(F)c(CN2CCOc3ccc(CN4CCC(Oc5cccnc5)CC4)cc3C2)c1	?	6%
COc1ccc(-c2nn3ncccc3c2-c2ccnc(Nc3ccc4c(c3)OCCO4)n2)cc1	7.1µM*	?
COc1ccc(NC(=O)c2ccc(-c3ccc(-c4noc(C)n4)cc3C)cc2)cc1OCCN(C)C	3.5µM*	22µM*
O=C(CC(=O)c1ccccc1)c1ccccc1	35%	59%
COc1ccc(C(=O)CC(=O)c2c(O)cc(OC)cc2OC)cc1	18%[8.59 µM]	-12%[8.59 µM]
COc1cccc(-c2cc3c(c(OC)c2)OCCN(Cc2ccccc2O)C3)n1	-21%	5.6µM*
CCc1cc2c(nc1CC)CCN(CCC(C)=NOC[C@@H](O)[C@H]1O[C@@H]3OC(C)(C)O[C@H]3[C@@H]1O)C2	-6%[8.59 µM]	6%[8.59 µM]
CCc1ccccc1OC[C@@H](O)CN[C@H]1CCCc2ccccc21	8.9µM*	28µM*
C=C(C)CO[C@H]1C=C[C@@H](c2ccccc2)O[C@H]1CO	2%[8.59 µM]	-24%[8.59 µM]
CC#CC(=O)Nc1cc2c(Nc3ccc(F)c(Cl)c3)ncnc2cn1	-16%	-2%
CCOC(=O)c1ccc(O)cc1	13%	7%
CCC(C)c1cc([N+](=O)[O-])cc([N+](=O)[O-])c1OC(C)=O (centres undefined)	-5%	-8%
COc1ccc(COC(=O)NN=C2C[C@@H](O)[C@@H](O)[C@@H]3[C@H]4C(=O)N(c5cccc(Oc6ccccc6)c5)C(=O)[C@@H]4CC[C@H]23)cc1	9%[8.59 µM]	/
N=C1N=C(N)c2cc3ccccc3cc21	20µM*	35µM*
CCCCCC(=O)N1C[C@H](n2cc(COC(=O)c3ccccc3)nn2)[C@@H](O)C[C@H]1c1ccccc1	?	-16%
O=[S+]1([O-])C[C@H](N2CCN(CCO)CC2)[C@H](COCc2ccccc2)N1	33%	9%
C[C@]12CCC3c4ccc(O)cc4CCC3[C@@H]1CCC2=O (some centres undefined)	15%[17.8 µM]	-17%[17.8 µM]
CCN1C(=O)NC(c2cccc(C(F)(F)F)c2)C(C(C)=O)=C1C (centres undefined)	12%[8.59 µM]	-4%[8.59 µM]
COc1cc2c(cc1O)CCN[C@]21CS[C@@H]2c3c(OC(C)=O)c(C)c4c(c3[C@H](COC1=O)N1[C@@H]2[C@H]2c3c(cc(C)c(OC)c3O)C[C@@H]([C@@H]1O)N2C)OCO4	?	40µM*!
COc1ccc(O)c(CN2CCC3(CC2)c2ccccc2[C@@H](NC(=O)c2cccc(F)c2)[C@@H]3OC)c1	?	-28%
C=CCO[C@@H]1C=C[C@@H](c2ccccc2)O[C@@H]1COC	18%[8.59 µM]	4%[8.59 µM]
COC1C(O)C(C)O[C@@H](OC2CC[C@@]3(C)C4CC[C@]5(C)C(C6=CC(=O)OC6)CC[C@@]5(O)C4CC[C@@H]3C2)C1O (some centres undefined)	0.079µM*	0.1µM*
SMILES	MARV entry inh	LASV entry inh
C=CCN1C(=O)CC[C@@]23C1=NC(C(=O)OC)=C(C(=O)OC)[C@@H]2N(CC#CC)c1ccccc13	-20%[8.59 µM]	-7%[8.59 µM]
COc1ccc2c(c1)CO[C@H]([C@H](O)CO)[C@H]2C=CC#Cc1ccc(C(C)(C)C)cc1	-9%[8.59 µM]	-14%[8.59 µM]
CCOC(=O)CN1C(=O)[C@]2(OCCC=C[C@@H]2C)c2ccccc21	1%[8.59 µM]	11%[8.59 µM]
CC[C@@]1([C@@H]2O[C@@H]([C@H]3O[C@@](O)(CO)[C@H](C)C[C@@H]3C)C[C@@H]2C)CC[C@H]([C@]2(C)CC[C@]3(C[C@H](O)[C@@H](C)[C@@H]([C@@H](C)[C@@H](OC)[C@H](C)C(=O)O)O3)O2)O1 (stereo in doubt)	4µM*!	2.8µM*!
COc1ccc2c(c1)[C@@]1(OCCC=C[C@@H]1C)C(=O)N2CC1CC1	-7%[8.59 µM]	13%[8.59 µM]
C=CCN1C(=O)CC[C@@]23C1=NC(C(=O)OC)=C(C(=O)OC)[C@@H]2N(C)c1ccccc13	14%[8.59 µM]	14%[8.59 µM]
COC(=O)N[C@@H](c1cccc(C)c1)[C@]1(C(C)=O)CCCC1=O	3%[8.59 µM]	7%[8.59 µM]
CCN1CCCC1CNC(=O)c1cnn(-c2nccc(-c3cc4ccccc4o3)n2)c1C1CC1 (centres undefined)	?	-18%
Cc1cc(-c2ccnc(-n3ncc(C(=O)NCC4COCCO4)c3C)n2)c(C)s1 (centres undefined)	?	-8%
CC(=O)c1ccc2c(c1)N(CCCN1CCN(CCO)CC1)c1ccccc1S2	10µM*	28µM*
O=C(OC[C@H]1O[C@@H](OC(=O)c2cc(O)c(O)c(OC(=O)c3cc(O)c(O)c(O)c3)c2)[C@H](OC(=O)c2cc(O)c(O)c(OC(=O)c3cc(O)c(O)c(O)c3)c2)[C@@H](OC(=O)c2cc(O)c(O)c(OC(=O)c3cc(O)c(O)c(O)c3)c2)[C@@H]1OC(=O)c1cc(O)c(O)c(OC(=O)c2cc(O)c(O)c(O)c2)c1)c1cc(O)c(O)c(OC(=O)c2cc(O)c(O)c(O)c2)c1	0.35µM*	10µM*
